This note sets out measurements from PubChem BioAssay (NCATS).

One test has as its system MCC-13. As to the kind of experiment: qHTS assay to identify novel small-molecules to repurpose for Merkel cell carcinoma treatment (AID 1296009). Further: nearly all actives have a fitted effect of over 60% in size. Further: potency means the concentration at half of the fitted maximal effect. As to conditions: MCC and control cell lines, CellTiter-Glo viability, 72 h; series mostly up to 46 µM. The gist of the method:
(§1)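 72 hr, 37 degree celsius; NPC 8-pt / MIPE 11-pt dose response; compound pinned in DMSO; CellTiter-Glo, 10 min RT, luminescence; normalized to no-cell and DMSO controls.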

A further test deals with MCC-26. The test is described as above. As to conditions: MCC and control cell lines, CellTiter-Glo viability, 72 h; series mostly up to 46 µM. In short, it runs like this: as §1
For a further test, the system named is MKL-1. The description is as above. As to conditions: MCC and control cell lines, CellTiter-Glo viability, 72 h; series mostly up to 46 µM. In short, it runs like this:
as §1

For another test, the system named is MKL-2. The test is described as above. As to conditions: MCC and control cell lines, CellTiter-Glo viability, 72 h; series mostly up to 46 µM. The gist of the method: as §1
Another test concerns UISO. Described as above. As to conditions: MCC and control cell lines, CellTiter-Glo viability, 72 h; series mostly up to 46 µM. In short, it runs like this: as §1
For a further test, the system named is WaGa. The description is as above. As to conditions: MCC and control cell lines, CellTiter-Glo viability, 72 h; series mostly up to 46 µM. In short, it runs like this:
as §1

The test system of another test is NIH3T3. Described as above. As to conditions: MCC and control cell lines, CellTiter-Glo viability, 72 h; at 44.8 µM (top of the series) unless noted. In short, it runs like this: as §1
A further test has as its system C33A. Description: Primary qHTS to identify gynecologic anti-cancer compounds using libraries of approved drugs and bioactive compounds (AID 1345084). Further: nearly all actives have a fitted effect of over 55% in size. As to conditions: Gynecologic cancer cell panel viability, ATPlite luminescence, 48 h; series mostly up to 57.5 µM. In short, it runs like this: (§2)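 In this quantitative HTS, cell killing is estimated from loss of ATP-dependent luciferase light. Cells see five compound concentrations over a 48 h exposure.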

A further test relates to CASKI. The description is as above. As to conditions: Gynecologic cancer cell panel viability, ATPlite luminescence, 48 h; series mostly up to 57.5 µM. In short, it runs like this:
as §2

Results filed as inconclusive are left out. Values without a mark were called inactive. Calls of active or inactive are those of the source. The call rests on the fitted dose curve; in most records, active means well fitted curve in the direction sought with a large enough effect; inconclusive means small, poorly fitted or top-dose-only effect, or another doubt; inactive means no such curve, though single readings can be large; an effect the other way counts as inactive or inconclusive.
On the % scale 0 is the no-effect control and ±100 the full control effect.

Turning to `O=C1c2cccc(O)c2C(=O)c2c(O)cc(CO)cc21`, the Potency entry with MCC-13, with MCC-26, in the test on MKL-1, with MKL-2, in the test with UISO and in the test with WaGa was “inactive” throughout.

In the case of `CN1[C@H]2CC(OC(=O)[C@@H](CO)c3ccccc3)C[C@H]1[C@H]1O[C@H]12` (stereo partly drawn), the Potency entry in the test with MCC-13, in the test on MCC-26, in the test with MKL-1, with MKL-2, in the test with UISO and in the test with WaGa was “inactive” throughout.

Regarding `COC1=C(OC)C(=O)C(CC=C(C)CCC=C(C)CCC=C(C)CCC=C(C)CCC=C(C)CCC=C(C)CCC=C(C)CCC=C(C)CCC=C(C)CCC=C(C)C)=C(C)C1=O`, the Potency result with MCC-13, in the test with MCC-26, in the test on MKL-1, in the test on MKL-2, in the test on UISO and in the test with WaGa was “inactive” in each case.

As to `COc1ccc(C(C)=O)c(O)c1`, the Potency result in the test on MCC-13, in the test with MCC-26, with MKL-1, with MKL-2, in the test with UISO and in the test with WaGa was “inactive” in each case.

As to `CN[C@H]1[C@@H](O)[C@@H]2O[C@@H]3O[C@H](C)CC(=O)[C@]3(O)O[C@@H]2[C@@H](NC)[C@H]1O`, the Potency entry in the test with MCC-13 and in the test on MCC-26 was “inactive” throughout. Besides, the Potency in the test on MKL-1 was 0.166 µM (active); in the test with MKL-2, 2.96 µM (active); in the test on UISO, 3.72 µM (active); with WaGa, 0.296 µM (active).

`COc1ccc(Nc2nccc(NCCO)n2)cc1`: the Potency result in the test with MCC-13, in the test with MCC-26, in the test with MKL-1, in the test with MKL-2, with UISO and with WaGa was “inactive” throughout.

Consider `O=C(O)C(=O)Nc1cccc(C2=NN=N[N]2)c1`, for which the Potency result in the test on MCC-13, with MCC-26, in the test with MKL-1, in the test with MKL-2, in the test on UISO and in the test with WaGa was “inactive” each time.

With `CCCNS(=O)(=O)Nc1ncnc(OCCOc2ncc(Br)cn2)c1-c1ccc(Br)cc1`, the Potency entry in the test on MCC-13, with MCC-26, in the test on MKL-1, in the test on MKL-2, with UISO and with WaGa was “inactive” in each case.

Regarding `OCC(O)C(O)C(O)CO` (stereo not drawn), the Potency entry in the test with MCC-13, in the test on MCC-26, in the test on MKL-1, in the test on MKL-2, in the test on UISO and in the test with WaGa was “inactive” each time.

Take `CC(C)(C)[C@H](NC(=O)c1ccc(N)c(Cl)c1)C(=O)N1CCC[C@@H]1C(=O)N[C@H](C#N)CC(=O)O`: the activity change, negative = cytotoxicity in the test with MCC-13 is 7.54% [at 4.84 µM]; in the test on MCC-26, -4.4% [at 4.84 µM]; in the test on MKL-1, 0.918% [at 4.84 µM]; with UISO it was 4.89% [at 4.84 µM]; in the test with WaGa, -0.0966% [at 4.84 µM]. Besides, in the test on NIH3T3, the outcome is “inactive [at 4.96 µM]”.

On to `COc1cc(OC)c(NC(=O)Nc2cc(C)on2)cc1Cl`, for which the Potency entry in the test on MCC-13, in the test with MCC-26, with MKL-1, in the test on MKL-2, with UISO and in the test with WaGa was “inactive” throughout.

For the molecule `Nc1ccn(C2CO[C@H](CO)O2)c(=O)n1` (stereo partly drawn), the Potency entry with MCC-13, in the test with MCC-26, with MKL-1, with MKL-2, with UISO and with WaGa was “inactive” each time. The Potency entry with C33A and in the test with CASKI was “inactive” in each case.

Regarding `CCn1c(=O)c2c(nc(C=Cc3ccc(OC)c(OC)c3)n2C)n(CC)c1=O`, the Potency result in the test with MCC-13, in the test with MCC-26, in the test on MKL-1, with UISO, in the test with WaGa and with C33A was “inactive” throughout. Besides, the Potency result in the test on CASKI was “inactive”. Moreover, in the test with NIH3T3, the result was inactive.

Regarding `O=C(C=CC#Cc1cccc(NS(=O)(=O)c2ccccc2)c1)NO`, the Potency with MCC-13 was 14.8 µM (active); in the test on MCC-26 it was 18.7 µM (active); in the test with MKL-1, 3.72 µM (active); in the test with MKL-2 it was 1.32 µM (active); in the test on UISO, 16.6 µM (active); in the test on WaGa it was 1.18 µM (active).
